Structures are written as SMILES. Calls of active or inactive are those of the source. Calls come from the whole dose curve.

This is an account of results in PubChem BioAssay (NCATS).
Potency is the fitted concentration of half-maximal effect.

Sequence of Glucocorticoid receptor (Homo sapiens) (P04150 whole entry, looked up, the tested form may be a part): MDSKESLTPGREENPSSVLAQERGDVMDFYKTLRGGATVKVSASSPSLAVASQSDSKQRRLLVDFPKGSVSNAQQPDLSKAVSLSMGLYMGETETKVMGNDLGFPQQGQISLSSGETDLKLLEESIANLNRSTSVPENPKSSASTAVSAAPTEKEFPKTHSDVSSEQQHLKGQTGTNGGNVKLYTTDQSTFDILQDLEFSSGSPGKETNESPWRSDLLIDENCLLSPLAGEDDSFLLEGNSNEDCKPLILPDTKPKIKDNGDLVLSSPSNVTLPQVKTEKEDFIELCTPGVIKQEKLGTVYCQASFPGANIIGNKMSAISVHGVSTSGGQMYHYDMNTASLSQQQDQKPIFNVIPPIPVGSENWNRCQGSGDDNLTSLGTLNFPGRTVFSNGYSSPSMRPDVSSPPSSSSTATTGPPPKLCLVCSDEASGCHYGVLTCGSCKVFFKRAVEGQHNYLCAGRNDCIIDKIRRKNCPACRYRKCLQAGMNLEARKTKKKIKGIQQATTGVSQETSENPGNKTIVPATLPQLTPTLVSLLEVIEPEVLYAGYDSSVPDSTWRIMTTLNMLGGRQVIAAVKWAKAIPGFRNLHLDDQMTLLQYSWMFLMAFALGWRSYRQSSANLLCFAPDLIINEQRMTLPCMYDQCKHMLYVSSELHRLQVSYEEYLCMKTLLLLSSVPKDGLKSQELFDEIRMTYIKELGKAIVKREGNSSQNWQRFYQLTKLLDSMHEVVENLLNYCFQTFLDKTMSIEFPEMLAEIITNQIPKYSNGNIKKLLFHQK

This experiment addresses Glucocorticoid receptor (Homo sapiens) (UniProt P04150). The experiment is described as follows: GR-EFC Redistribution (AID 451). The settings on record: CHO-K1 GR-EFC translocation, beta-gal luminescence, 2 h. In outline:
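CHO-K1 cells stably expressing nuclear-localized β-gal enzyme acceptor and GR fused C-terminally to the enzyme donor fragment; ligand-driven nuclear translocation restores β-gal by complementation. Compounds titrated up to 46 uM final, 2 h at 37 °C; luminescence read.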
Regarding `Cc1cccc(CNc2ncncc2-c2ccccc2CN(C)C)c1`, the Potency is > 46 µM (inactive). On to `COc1ccc(Oc2ncc3nc(-c4cc(F)cc(F)c4)c(=O)n(C4CC4)c3n2)cc1`, for which the Potency is > 46 µM (inactive). Next, `O=c1c(-c2ccccc2)nc2cnc(Oc3ccccc3)nc2n1C[C@H]1CCCO1`: > 46 µM (inactive). Next, `COc1ccccc1-c1nccc(N2CCN(C)CC2)n1`: > 46 µM (inactive); `Cc1nc2cnc(N3CCN(C)CC3)nc2n(CCc2ccccc2)c1=O`: > 46 µM (inactive). For `COc1cccc(-c2cncnc2NCCN2CCOCC2)c1`, the Potency is > 46 µM (inactive). Next, `O=c1c(CCc2ccccc2)nc2cnc(Oc3ccccc3)nc2n1C1CC1`: > 46 µM (inactive); `CCNc1ncc2ncc(=O)n(Cc3ccc(F)cc3)c2n1`: > 46 µM (inactive); `c1ccc(CNc2nc(-c3cccnc3)nc3ccccc23)cc1`: > 46 µM (inactive).

On to `COc1cccc(Cn2c(=O)cnc3cnc(Nc4cccc(OC)c4)nc32)c1`, for which the Potency was > 46 µM (inactive). The same measure for `COc1cccc(-c2ccc3ncnc(NCc4cnc(C)cn4)c3c2)c1`: > 46 µM (inactive); for `Cn1c(=O)c(-c2ccccc2)nc2cnc(N3CCOCC3)nc21`: > 46 µM (inactive); for `CN1CCN(c2ncc3nc(-c4cn(C)c5ccccc45)c(=O)n(C[C@H]4CCCO4)c3n2)CC1`: > 46 µM (inactive).

Turning to `COc1cccc(-c2nc(NC3CC3)c3ccccc3n2)c1`, the Potency was > 46 µM (inactive). The same measure for `COc1ccc2[nH]cc(CCNc3ncnc4ccc(-c5ccoc5)cc34)c2c1`: > 46 µM (inactive).
